According to PubChem BioAssay (NCI):
The panel holds about 79,000 compounds, 15% with a hit somewhere; the sample as a whole holds those more often. Rule as the data show it: active = growth inhibition above about 70%; inactive = the rest.

Experiments:
[1] = NCI Yeast Anticancer Drug Screen. Data for the rad50 strain (AID 155);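 also: 0% = growth of vehicle-only cultures of the same strain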; conditions: S. cerevisiae rad50 strain growth inhibition; at 50.0 µM; hits give high values
How it was run: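 Readout: growth inhibition relative to vehicle-treated cultures. Compound exposure was carried out in a genetically defined yeast strain deficient in DNA damage repair.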

[2] = NCI Yeast Anticancer Drug Screen. Data for the mec2-1 strain (AID 157); conditions: S. cerevisiae mec2-1 strain, at 50.0 µM, hits give high values
How it was run: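 Using mec2-1 yeast: add compound, measure growth, express inhibition versus vehicle-treated cultures.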

[3] = NCI Yeast Anticancer Drug Screen. Data for the sgs1 mgt1 strain (AID 161);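 also: 0% = growth of cultures given vehicle only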; conditions: S. cerevisiae sgs1 mgt1 strain, at 50.0 µM, hits give high values
How it was run: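 Growth of a repair-deficient yeast mutant was monitored after compound treatment and expressed as inhibition relative to vehicle-treated cultures.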

[4] = NCI Yeast Anticancer Drug Screen. Data for the cln2 rad14 strain (AID 165);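 also: 0% = growth equal to vehicle treated cultures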; conditions: S. cerevisiae cln2 rad14 strain, at 50.0 µM, hits give high values
How it was run: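 Yeast strain cln2 rad14, bearing defects in cell cycle control and DNA repair, serves as the test system; values reflect growth inhibition compared with vehicle.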

[5] = NCI Yeast Anticancer Drug Screen. Data for the bub3 strain (AID 167); conditions: S. cerevisiae bub3 mutant strain, at 50.0 µM, hits give high values
How it was run: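 Readout: yeast growth inhibition, expressed relative to vehicle-only wells. The test organism is a mutant strain from a panel with lesions in DNA repair or checkpoint genes.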

[6] = NCI Yeast Anticancer Drug Screen. Data for the mlh1 rad18 strain (AID 175); conditions: S. cerevisiae mlh1 rad18 strain growth inhibition; at 50.0 µM; hits give high values
How it was run: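 Steps: expose repair-defective yeast to compound; measure growth; express inhibition against vehicle-treated controls.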

Measured: growth inhibition

O=C(c1ccccc1)C(C(c1ccc(Cl)cc1)N1CCOCC1)N1CCOCC1 (stereo unspecified)
inactive: [1] 5.15% | [2] 2.75% | [3] 16.8% | [4] 19.9% | [5] 10.7% | [6] 7.65%

CC12C3CC4C5CC(C(C53)[C@@H]1NCc1ccccc1)C42 (stereo partly specified)
inactive: [1] 44.8% | [2] 6.8% | [3] 19.2% | [4] 35.4% | [5] 32.9% | [6] 21.9%

NC(N)=NC1CCc2ccccc2C1 (stereo unspecified)
inactive: [1] 4.4% | [2] -2.85% | [3] -4% | [4] -5.1% | [5] -0.6% | [6] -5.1%

Cc1ccc(NC(=O)Nc2ccc(Cl)cc2)c(C)c1
inactive: [1] -12.8% | [2] -6% | [3] 1.65% | [4] -28.6% | [5] 5.6% | [6] -0.65%

O=C(O)CCc1c(-c2ccccc2)c(-c2ccccc2)c2n1CCC2
inactive: [1] 49.5% | [2] 41% | [3] 56.5% | [4] -12.6% | [5] 33.9% | [6] 48.9%

COCN(COC)c1nc(CCC(Br)(Br)Br)nc(N(COC)COC)n1
inactive: [1] 36.5% | [2] 11.5% | [3] 21.9% | [4] 37% | [5] -2.85% | [6] 31%

COC(=O)[C@H]1[C@H]2C[C@@H]3c4[nH]c5ccccc5c4CCN3C[C@H]2C[C@@H](OC(=O)c2cc(OC)c(OC)c(OC)c2)[C@@H]1OC
inactive: [1] 15.8% | [2] -7.35% | [3] 17.1% | [4] 5.6% | [5] 18.5% | [6] 17.3%

Cc1ccc(S(=O)(=O)NC(CCC(=O)NN)C(=O)NN)cc1 (stereo unspecified)
inactive: [1] 9.55% | [2] 7.2% | [3] -15.2% | [4] 5.95% | [5] -1.8% | [6] -43.4%

Cc1ccc2nc(CC(=O)c3ccccc3)c(CC(=O)c3ccccc3)nc2c1
inactive: [1] 0.7% | [2] -17% | [3] 2.25% | [4] 24.1% | [5] 0.15% | [6] -2.9%

CC(=O)C1=CN(Cc2ccccc2)C(O)CC1C(N)=O (stereo unspecified)
inactive: [1] 7.55% | [2] -12.6% | [3] 4.7% | [4] 10.8% | [5] 16.1% | [6] 1.3%

COc1ccc2c3c([nH]c2c1)CCN(CCCC(=O)c1ccc(F)cc1)C3
inactive: [1] -8.15% | [2] -4% | [3] 42.6% | [4] 31.1% | [5] 45.2% | [6] 1.8%

O=C1CC=C2C3CC4N(CCC45c4ccccc4N1C25)C/C3=C\CBr (stereo unspecified)
inactive: [1] -8.45% | [2] -21.8% | [3] -7.95% | [4] 8.15% | [5] 7.2% | [6] -5.95%

CCOC(=O)C1=NN(c2ccccc2)C(=O)/C1=C\n1ccc(=O)[nH]c1=S
inactive: [1] -32.5% | [2] -43.8% | [3] -44.5% | [4] -36.1% | [5] -25.9% | [6] -60.8%

O=S(O)c1cc(Cl)c(O)c(Cl)c1
inactive: [1] -7.1% | [2] 1.3% | [3] -7.05% | [4] -37.5% | [5] -5.1% | [6] -2.75%

OC(c1ccoc1)c1cc2ccccc2s1 (stereo unspecified)
inactive: [1] 65% | [2] 23.2% | [3] 52.5% | [4] 22.2% | [5] 21.6% | [6] 36.7%

BrCCCOc1ccccc1Br
inactive: [1] 14.6% | [2] -11.2% | [3] 1.6% | [4] -32.1% | [5] 4.2% | [6] 14.2%

C/C(CC(N)=O)=C1\C(=O)NN(c2ccccc2)C1=O
inactive: [1] 23.1% | [2] 26.4% | [3] 48.2% | [4] 7.3% | [5] 40% | [6] 36.4%

Ic1ccccc1/C=C/c1ccccn1
inactive: [1] 14.6% | [2] 11.3% | [3] 28.7% | [4] -54.6% | [5] 31.8% | [6] -0.2%

CC(=O)CC(=O)NCc1ccc2c(c1)OCO2
inactive: [1] -17.4% | [2] -9.2% | [3] -16.3% | [4] 3.75% | [5] -15.1% | [6] -11.8%

CCOC(=O)C1CC1OCc1ccccc1 (stereo unspecified)
inactive: [1] -0.2% | [2] 11.7% | [3] 4.9% | [4] -15.9% | [5] 4% | [6] 5.3%

CCc1cc(-c2ccc(OC)cc2)c(C#N)c(=S)n1C1OC(CO)C(O)C(O)C1O (stereo unspecified)
inactive: [1] 4.9% | [2] -3.5% | [3] 6.4% | [4] 0.7% | [5] 3.35% | [6] 7.7%
